Laboratory results from the supplement of paper PMC6555819.

How the values were obtained:
Test in all cases: PBM binding z-score (relative to random genomic background probes); higher = stronger binding; sequences stand for … in GC…GCGATTGACAGCGTAGAATGAAGG
[1] = test system: FXR:RXRa (NR concentration 270 nM, RXRa partner concentration 90 nM)
How it was run: (§1)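 On custom Agilent 4×180K arrays, double-stranded probes with 34-nt variable regions carried direct-repeat seeds, single-nucleotide variants, half-site ablations or random human genomic background. Ligand-free nuclear receptor dimers were applied for 1 h, and binding was read with antibodies against each partner (one per run). Binding z-scores come from regression-normalized fluorescence, with the random background probes as reference.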

[2] = test system: LXRa:RXRa (NR concentration 270 nM, RXRa partner concentration 90 nM)
How it was run: as §1

[3] = test system: LXRa homodimer (NR concentration 270 nM)
How it was run: as §1

[4] = test system: LXRb:RXRa (NR concentration 270 nM, RXRa partner concentration 90 nM)
How it was run: as §1

[5] = test system: LXRb homodimer (NR concentration 270 nM)
How it was run: as §1

[6] = test system: PPARa:RXRa (NR concentration 270 nM, RXRa partner concentration 90 nM)
How it was run: as §1

[7] = test system: PPARg:RXRa (NR concentration 180 nM, RXRa partner concentration 90 nM)
How it was run: as §1

[8] = test system: PPARg:RXRa 270nM:90nM, anti-RXR (NR concentration 270 nM, RXRa partner concentration 90 nM)
How it was run: as §1

[9] = test system: PPARg:RXRa 30nM:10nM, anti-RXR (NR concentration 30 nM, RXRa partner concentration 10 nM)
How it was run: as §1

[10] = test system: PPARg:RXRa 90nM:30nM, anti-RXR (NR concentration 90 nM, RXRa partner concentration 30 nM)
How it was run: as §1

Sequence	PBM binding z-score [1]	PBM binding z-score [2]	PBM binding z-score [3]	PBM binding z-score [4]	PBM binding z-score [5]	PBM binding z-score [6]	PBM binding z-score [7]	PBM binding z-score [8]	PBM binding z-score [9]	PBM binding z-score [10]
TCATATAGGTAAGACAGGTGAAAGTCGGCATCTA	1.17	1.21	0.129	0.604	0.0128	1.49	0.925	2.42	4.15	3.3
CAAACTAGGTCAAAGGTCAAAGTGGAGCCAACCA	7.94	7.01	5.57	6.96	3.14	7.45	13.9	11.2	12.3	13.7
ATACTAAGGTGATCGTGAGGTCGTTGATACTAAC	2.4	2	0.85	1.55	0.314	2.07	0.615	0.774	0.762	0.566
TCATATAGGTAAACCGGTGAAAGTCCGTAAGTTA	0.407	0.533	0.147	0.517	-0.352	1.68	1.17	2.72	3.49	2.97
CGGACTGGGGCAGAAAGGTTACCATACCATCCGG	0.574	0.739	-0.05	1.25	-0.31	2.7	2.62	3.46	1.89	2.62
ATAAGTAGGTTAAGGGTCATTCAGGTTGGTTCGC	4.91	4.67	3.52	4.65	2.15	6.55	12	9.92	10.7	11.2
AGTCGAAGTTCACTAGGTAACGTAAGATTCAGCT	1.2	1.74	0.29	1.03	-0.107	2.81	3.18	3.43	0.891	2.44
CGAACTAGGTCAAGGACAGTCAATCTCCGCACGC	3.39	2.64	0.323	1.57	-0.248	4.76	7.58	6.42	3.9	5.59
CCTAGCAGGCCAATCTGAGTCACTCAAGGCTTGA	-0.524	-0.573	-0.759	-0.644	-0.64	-0.513	-0.183	-0.961	-0.966	-1.25
TGTCAAAGTTCAAAGTTAACGTAAGTATCCACAC	6.94	6.38	5.46	4.6	2.99	5.59	8.27	7.38	5.04	7.29
ATACCAAGGTGATCGTGAGCTCGTTGATACTAAC	0.125	-0.0736	-0.322	0.0963	-0.116	0.174	0.373	-0.151	-0.316	-0.0822
AGAATGAGGTTACCCAAGATCAGGGAAACGCTTG	1.63	5.76	-0.558	2.48	-0.333	3.05	2.29	2.2	0.837	1.49
TTACCAAGGTGAGCTGAGGGCGTTGATCCAACTC	0.29	-0.133	-0.543	-0.27	-1.16	0.372	-0.203	-0.041	-0.278	-0.0993
ATCTCTAGGTAACAAGTTCAGTAAAAGAGAGGAC	0.872	1.08	1.01	0.953	1.1	1.81	1.76	2.11	0.675	1.82
CCTTACGGGTGACTCCAGGTTATAGCATCGGAGT	0.642	5.37	0.839	1.76	-0.486	1.35	0.581	0.491	-0.12	0.123
GCTATTAGTTGAGAGGGCAACCGAATGATTCTCG	0.249	0.428	0.355	0.434	-0.23	1.38	1.03	2.25	0.553	1.53
CCTACTGGGCCACGAAAGGTCAATGATTCAGTGA	3.22	4.61	2.93	3.95	-0.0572	4.44	4.52	4.6	1.66	3.59
ATCTCTAGGTAACAGTTCAGTGAATCCCGAGGAT	0.279	0.179	0.588	0.193	0.937	2.24	3.39	4.74	3.06	4.55
TCAGACAGGTGAAGGTAACCCAGGTACGCAGTCG	1.04	1.3	0.143	0.546	-0.122	1.45	0.909	2.04	3.53	2.77
